Screening data from PubChem.
An excerpt weighted towards active compounds, which were near 12% of everything screened.
Sfp inh – qHTS Assay for Inhibitors of Bacillus subtilis Sfp phosphopantetheinyl transferase (PPTase) | 4'-phosphopantetheinyl transferase ffp (Bacillus subtilis), Q9F4F7 | Biochemical Sfp PPTase activity, qHTS | Potency, µM, usual class: inhibitors | actives 3.5% (n = 310,000);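 further: the enzyme is Sfp with the accession as filed and its product quenches rhodamine fluorescence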
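With Hepes-Na pH 7.6 buffer containing 10 mM MgCl2, Sfp (15 nM) modified BHQ-2-YbbR (12.5 uM) using rhodamine-CoA (5 uM). Two reads 30 minutes apart at 525/598 nm yielded each well's rate.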
JMJD2A Tudor inh – qHTS Assay for Inhibitors of JMJD2A-Tudor Domain | Lysine-specific demethylase 4A (Homo sapiens), O75164 | AlphaScreen JMJD2A-Tudor / H3K4me3 peptide binding | Potency, µM (highest dose often 114 µM), actives largely listed as inhibitors | actives 4.4% (n = 390,000); further: nearly all actives have a fitted effect of over 50% in size
HP1b chromo inh – HTS for Inhibitors of HP1-beta Chromodomain Interactions with Methylated Histone Tails; AlphaScreen HP1-beta / biotin-H3K9me3 peptide binding; actives 0.56% (n = 390,000); Potency, µM (titrated, usually from 114 µM), hits mostly inhibitors; AID 540317, 2011; further: nearly all actives have a fitted effect of over 70% in size
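AlphaScreen: HP1-beta (50 nM) preformed 30 min with biotin-H3(1-18)K9me3 peptide (50 nM) in PBS pH 7.4, 0.01% Tween-20. Compound added for 30 min at RT, then streptavidin donor/nickel chelate acceptor beads (10 ug/mL) for 30 min.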
BAZ2B block – qHTS Assay for Inhibitors of BAZ2B. actives 4.4% (n = 360,000). Potency, µM (titrated, usually from 114 µM), actives largely listed as inhibitors. Bromodomain adjacent to zinc finger domain protein 2B (Homo sapiens), Q9UIF8. AID 504333, 2011. AlphaScreen BAZ2B-H3K14Ac peptide displacement; further: nearly all actives have a fitted effect of over 60% in size
Target sequence (Q9UIF8 whole entry, looked up, the tested form may be a part): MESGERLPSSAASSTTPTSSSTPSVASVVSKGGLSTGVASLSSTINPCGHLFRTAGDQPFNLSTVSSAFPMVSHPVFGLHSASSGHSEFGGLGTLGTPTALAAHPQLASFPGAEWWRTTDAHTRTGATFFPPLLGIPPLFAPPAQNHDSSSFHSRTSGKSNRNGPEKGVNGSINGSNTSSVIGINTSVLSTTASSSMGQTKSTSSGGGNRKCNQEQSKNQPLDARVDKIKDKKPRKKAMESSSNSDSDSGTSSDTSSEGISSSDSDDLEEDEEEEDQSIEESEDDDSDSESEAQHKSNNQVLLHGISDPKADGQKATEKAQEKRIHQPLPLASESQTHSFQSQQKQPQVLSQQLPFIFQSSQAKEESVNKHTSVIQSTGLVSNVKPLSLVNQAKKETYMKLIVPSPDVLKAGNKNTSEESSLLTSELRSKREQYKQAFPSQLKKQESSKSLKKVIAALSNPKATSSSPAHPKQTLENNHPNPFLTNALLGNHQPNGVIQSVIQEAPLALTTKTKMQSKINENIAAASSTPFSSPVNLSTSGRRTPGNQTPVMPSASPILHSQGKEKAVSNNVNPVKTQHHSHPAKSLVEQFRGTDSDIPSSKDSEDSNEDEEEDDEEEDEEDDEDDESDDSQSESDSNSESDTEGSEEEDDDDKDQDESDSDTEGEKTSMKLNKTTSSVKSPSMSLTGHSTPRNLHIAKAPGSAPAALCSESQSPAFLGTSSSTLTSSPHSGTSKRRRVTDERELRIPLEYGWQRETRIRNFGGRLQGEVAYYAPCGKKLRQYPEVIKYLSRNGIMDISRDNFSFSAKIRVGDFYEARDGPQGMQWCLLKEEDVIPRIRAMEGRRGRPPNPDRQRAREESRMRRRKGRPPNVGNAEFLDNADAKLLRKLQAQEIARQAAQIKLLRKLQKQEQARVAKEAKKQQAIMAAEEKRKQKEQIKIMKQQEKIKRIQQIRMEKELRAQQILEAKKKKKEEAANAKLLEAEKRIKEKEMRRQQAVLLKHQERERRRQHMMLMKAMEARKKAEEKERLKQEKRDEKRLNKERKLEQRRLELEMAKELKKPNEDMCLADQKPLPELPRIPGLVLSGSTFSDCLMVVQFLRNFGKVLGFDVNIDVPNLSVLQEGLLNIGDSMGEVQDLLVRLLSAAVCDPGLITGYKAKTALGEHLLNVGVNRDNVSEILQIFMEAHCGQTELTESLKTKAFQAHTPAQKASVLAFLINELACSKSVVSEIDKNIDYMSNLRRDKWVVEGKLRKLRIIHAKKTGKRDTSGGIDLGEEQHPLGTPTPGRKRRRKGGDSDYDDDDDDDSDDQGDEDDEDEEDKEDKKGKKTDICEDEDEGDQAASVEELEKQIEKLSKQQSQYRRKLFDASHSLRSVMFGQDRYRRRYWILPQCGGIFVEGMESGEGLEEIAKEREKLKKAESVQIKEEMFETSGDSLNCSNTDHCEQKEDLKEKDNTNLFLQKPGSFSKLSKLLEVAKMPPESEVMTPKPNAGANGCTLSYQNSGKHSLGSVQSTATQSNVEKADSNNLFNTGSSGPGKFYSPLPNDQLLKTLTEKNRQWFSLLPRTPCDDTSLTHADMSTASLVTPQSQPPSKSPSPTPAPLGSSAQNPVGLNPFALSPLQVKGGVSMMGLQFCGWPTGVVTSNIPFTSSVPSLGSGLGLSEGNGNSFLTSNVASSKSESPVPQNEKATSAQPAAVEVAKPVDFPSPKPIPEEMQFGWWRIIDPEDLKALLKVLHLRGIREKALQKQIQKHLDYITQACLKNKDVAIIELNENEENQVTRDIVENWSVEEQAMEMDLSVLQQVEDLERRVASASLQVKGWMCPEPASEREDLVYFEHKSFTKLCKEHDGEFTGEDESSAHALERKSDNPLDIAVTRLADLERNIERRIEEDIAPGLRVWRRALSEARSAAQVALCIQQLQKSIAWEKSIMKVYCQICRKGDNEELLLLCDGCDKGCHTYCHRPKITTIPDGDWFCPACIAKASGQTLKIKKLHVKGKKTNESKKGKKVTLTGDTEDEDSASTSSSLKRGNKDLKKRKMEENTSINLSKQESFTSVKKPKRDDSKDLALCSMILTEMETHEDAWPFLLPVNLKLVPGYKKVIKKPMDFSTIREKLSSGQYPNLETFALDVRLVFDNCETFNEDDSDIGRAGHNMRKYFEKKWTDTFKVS
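BAZ2B 50 nM plus b-H3(5-23)K14Ac 50 nM, PBS pH 7.4/0.01% Tween-20, 30 min RT; compound added (max 110 uM), 30 min RT; streptavidin donor/Ni-chelate acceptor beads 10 ug/mL final, 20 min dark; AlphaScreen read.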
G9a block – qHTS Assay for Inhibitors of Histone Lysine Methyltransferase G9a | Potency, µM (series often up to 102 µM), actives largely listed as inhibitors | actives 8.8% (n = 350,000) | Histone-lysine N-methyltransferase EHMT2 (Homo sapiens), Q96KQ7 | G9a H3K9 monomethylation, AlphaScreen, 2 h; further: nearly all actives have a fitted effect of over 75% in size
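G9a (20 nM) preincubated 15 min RT with compounds, then 500 nM biotinylated H3K9 peptide and 20 uM SAM added; 2 h RT reaction. Monomethyl-H3K9 product detected by AlphaScreen with anti-H3K9me1 antibody, streptavidin donor and anti-rabbit IgG acceptor beads.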
Each line names hits and unclear results; the compound was inactive in the other large screens; ! = repeats disagree. The call rests on the fitted dose curve; in most records, active means well fitted curve in the direction sought with a large enough effect; inconclusive means small, poorly fitted or top-dose-only effect, or another doubt; inactive means no such curve, though single readings can be large; an effect the other way counts as inactive or inconclusive.

CCn1cc(C(=O)N(C)Cc2ccccc2)c(=O)c2cc(S(=O)(=O)N3CCc4ccccc4C3)ccc21	none (no result: Sfp inh, BAZ2B block)
CCCCCc1ccc(OCCC[n+]2ccccc2)c(CCCCC)c1	Sfp inh 16µM (no result: G9a block)
O=C(CSc1nc(-c2ccccc2)c(-c2ccccc2)[nH]1)NCc1ccco1	JMJD2A Tudor inh 40µM, G9a block inconclusive
CCCCNC(=O)c1onc(CSc2nc3ccccc3[nH]2)c1C(=O)NCCCC	G9a block 71µM
COc1ccc(OC)c(NC(=O)CSc2nncc3ccc(OC)c(OC)c23)c1	Sfp inh inconclusive, BAZ2B block 79µM (no result: G9a block)
CC(C)NC(=O)c1onc(CSc2nc3ccccc3[nH]2)c1C(=O)NC(C)C	G9a block 50µM
COc1ccc(CN2CCNC(=O)C2CC(=O)NC2CCCC2)c(C)c1C (centres undefined)	JMJD2A Tudor inh 20µM, BAZ2B block inconclusive, G9a block 44.7µM
C=C1CCC(C2CC(=O)OC2=O)C(=O)CCC2C1CC2(C)C (centres undefined)	none (no result: JMJD2A Tudor inh, HP1b chromo inh, BAZ2B block, G9a block)
CC(C)[C@@H](CC(=O)N[C@@H]1CCNC[C@H]1C(=O)N[C@H](CC(=O)N[C@@H](CCC(=O)O)CC(=O)O)Cc1ccccc1)NC(=O)C[C@H](Cc1ccccc1)NC(=O)[C@@H]1CNCC[C@H]1N	none (no result: JMJD2A Tudor inh, HP1b chromo inh, BAZ2B block, G9a block)
Cc1nc(SCc2nc3ccccc3[nH]2)c2oc3cc([N+](=O)[O-])ccc3c2n1	JMJD2A Tudor inh inconclusive (no result: Sfp inh, BAZ2B block, G9a block)
CC(C)C[C@H](NC(=O)[C@H](CCCCN)NC(=O)[C@H](CCCNC(=N)N)NC(=O)[C@H](C)NC(=O)[C@H](CO)NC(=O)[C@H](CCCCN)NC(=O)[C@H](CCCNC(=N)N)NC(=O)[C@H](C)NC(=O)CNC(=O)[C@@H](NC(=O)[C@H](Cc1ccccc1)NC(=O)CNC(=O)CNC(=O)[C@@H](N)Cc1ccccc1)[C@@H](C)O)C(=O)N[C@@H](C)C(=O)N[C@@H](CC(N)=O)C(=O)N[C@@H](CCC(N)=O)C(=O)O	none (no result: JMJD2A Tudor inh, HP1b chromo inh, BAZ2B block, G9a block)
Nc1ccc2oc(-c3ccccc3Cl)cc(=O)c2c1O	JMJD2A Tudor inh inconclusive, BAZ2B block inconclusive, G9a block 71µM
Cc1ccc(Nc2nc(-c3ccccc3)c(CC(=O)O)s2)cc1	G9a block 45µM
O=C(CN1CCN(c2ccccc2F)CC1)c1ccc(O)c(O)c1	Sfp inh inconclusive, G9a block 32µM
Nc1ccccc1NC1=CC(=O)CC(c2ccco2)C1 (centres undefined)	Sfp inh 8.91µM, G9a block 10µM
O=C(NCCc1ccc(Cl)cc1)c1ccc(CSCc2ccc(Cl)cc2)o1	none (no result: Sfp inh)
Cc1cc(O)c(C(c2cccc(F)c2)N2CCC(C)CC2)c(=O)n1Cc1ccco1 (centres undefined)	none (no result: Sfp inh)
CC(C)c1ccccc1NC(=O)CN1C(=O)c2cccc3cccc1c23	none (no result: Sfp inh)
O=C(CSc1nnc(-c2ccco2)c(-c2ccco2)n1)Nc1ccccc1	Sfp inh 8.9µM, JMJD2A Tudor inh 50µM, HP1b chromo inh 22µM, BAZ2B block 20µM
Cc1[nH]c2ccc(-c3n[nH]c(=S)n3-c3ccccc3)cc2c1C	JMJD2A Tudor inh 56.2µM, HP1b chromo inh inconclusive, G9a block 1.58µM
Cc1ccccc1-n1c(SCc2c(C)noc2C)nnc1-c1cccnc1	Sfp inh inconclusive, G9a block 40µM
COc1ccc(NC(=O)CC2NCCNC2=O)c(OC)c1 (centres undefined)	none (no result: Sfp inh)
COc1ccc(C2=CC3=C(Br)C(=O)C(C)(OC(=O)c4ccc(Cl)nc4)C(=O)C3=CO2)cc1 (centres undefined)	JMJD2A Tudor inh 79.4µM, HP1b chromo inh 50.1µM, BAZ2B block 56.2µM
NC(=O)c1ccc(N=Cc2c(O)ccc3ccccc23)cc1	JMJD2A Tudor inh inconclusive (no result: Sfp inh, BAZ2B block, G9a block)
COc1ccccc1NC(=O)C(C)OC(=O)CCNS(=O)(=O)c1cccc(C(F)(F)F)c1 (centres undefined)	none (no result: Sfp inh)
O=C(Nc1ccc(S(=O)(=O)Nc2nccs2)cc1)c1cccc(F)c1	none
CC(=O)c1cccc(S(=O)(=O)NC2CCCCCC2)c1	G9a block inconclusive
CCOC(=O)C1CCN(c2ccccc2CN2CCN(c3ccccc3OCC)CC2)CC1	none
N#C/C(=C\c1ccccc1OCc1ccc(C(=O)O)cc1)C(=O)Nc1ccc(O)cc1	HP1b chromo inh inconclusive, G9a block 50.1µM
CCOc1ccc(/C=c2\sc3nc(-c4ccco4)nn3c2=O)cc1OCC	JMJD2A Tudor inh inconclusive, G9a block inconclusive
CC(C)(C)c1nnc(NS(=O)(=O)c2ccc([N+](=O)[O-])cc2)s1	G9a block 10µM
CC(C)(C)C(Cn1ccnc1)NC(=O)c1ccc2nc(C3CC3)oc2c1 (centres undefined)	none
O=S(=O)(NCc1ccc2c(c1)OCO2)c1cccc(S(=O)(=O)N2CCOCC2)c1	G9a block 40µM
COc1ccc(NC(=S)NC(=O)c2cc3ccccc3o2)c(OC)c1	G9a block 10µM
Cn1c(=O)c2c(ncn2CCOc2ccc(F)cc2)n(C)c1=O	HP1b chromo inh inconclusive
Cc1nc(Nc2ccccc2Cl)sc1C(=O)Nc1ccccc1	BAZ2B block inconclusive, G9a block 28µM
CCC(C)c1ccc(NC(=S)Nc2ccc(OC)c(OC)c2)cc1 (centres undefined)	HP1b chromo inh inconclusive, G9a block inconclusive
O=C(O)CCCNC(=O)CC1S/C(=N/N=C/c2ccccc2O)NC1=O (centres undefined)	BAZ2B block 50.1µM
CCOC(=O)c1nc(C)sc1-c1ccnn1S(=O)(=O)c1ccc(Cl)cc1Cl	none (no result: G9a block)
Cc1cc(NC(=O)CCC(=O)N(c2ccccc2)C(C(=O)NC2CCCC2)c2ccccc2C)no1 (centres undefined)	none
Cc1ccc(OCCN2CCN(CC(O)Cn3c4ccccc4c4ccccc43)CC2)cc1 (centres undefined)	Sfp inh 45µM, BAZ2B block 20µM, G9a block 8.9µM (no result: JMJD2A Tudor inh, HP1b chromo inh)
COc1ccc(C2C(C(C)=O)=C(O)C(=O)N2CCCn2ccnc2)cc1 (centres undefined)	JMJD2A Tudor inh 89.1µM, BAZ2B block inconclusive
Cc1cc(-c2csc(N)n2)c(C)n1C	Sfp inh 20µM, JMJD2A Tudor inh inconclusive, BAZ2B block 50µM, G9a block 10µM
O=C(c1cccs1)N1CCCc2cc(NS(=O)(=O)c3ccc(F)cc3)ccc21	none (no result: Sfp inh)
Clc1ccc(-c2csc(N/N=C/c3ccc4c(c3)OCO4)n2)cc1	G9a block 40µM
CC1CCc2c(sc3nn[nH]c(=O)c23)C1 (centres undefined)	Sfp inh inconclusive, G9a block inconclusive
O=c1[nH]c(S)c(/C=C2\C=Nc3ccccc32)s1	Sfp inh inconclusive, JMJD2A Tudor inh inconclusive, HP1b chromo inh inconclusive, BAZ2B block 11µM, G9a block 14µM
O=C(COC(=O)c1nc(Cl)ccc1Cl)Nc1ccc(Cl)cn1	none (no result: Sfp inh)
CCOC(=O)C1(C)NC(c2ccc(N(C)C)cc2)C2C(=O)N(c3ccc(OC)cc3)C(=O)C21 (centres undefined)	none
O=C(CC1C(=O)NCCN1Cc1ccccc1C(F)(F)F)NCCn1cccn1 (centres undefined)	G9a block 35µM
CN(C)CC(C)(C)CNS(=O)(=O)c1cccc(Cl)c1Cl	JMJD2A Tudor inh 50µM, G9a block 8.9µM
Cc1cc(F)ccc1NC(=O)c1csc2c1CCC(C)C2 (centres undefined)	none (no result: Sfp inh)
CCOc1ccc(-n2nnnc2SCC(=O)NC2CCCC2)cc1	none
Cc1ccc2nc(SC(C)C(=O)N3CCCC3)[nH]c2c1 (centres undefined)	G9a block 28µM
